Results on 39 compounds are retold here after PubChem BioAssay.

Active and inactive are the calls of the source. No rule for the calls is given here.

The test is described as follows: altered dexamethasone sensitivity, NF-kB reporter, cell-based, luciferase, IL-1B stimulus (AID 624486).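 As to percent of negative control (+Dex): 100% = mean signal of vehicle control wells on the plate.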 The note with it: IL-1B + dexamethasone, luminescence; percent of negative control (+Dex): actives lie on both sides, concentration not given here; z-score: measured here: IL-1B alone, no Dex.
As to `COc1ccc2cc(-c3c(-c4ccncc4)nc(-c4ccc(S(C)=O)cc4)n3C)ccc2c1` (stereo not drawn), the z-score was determined as 0.505 and the percent of negative control (+Dex) was 93.5% (inactive).

Consider `COc1ccc2cc(-c3c(-c4ccncc4)nc(-c4ccc(S(C)(=O)=O)cc4C)n3C)ccc2c1`, for which the z-score was 0.22 and the percent of negative control (+Dex) was 99% (inactive).

As to `CN(C)CCCn1c(-c2nonc2N)nc2cnccc21`, the percent of negative control (+Dex) is 91% (inactive) and the z-score turned out to be 0.395.

Regarding `CN1CCC(n2cnc(-c3ccc(F)cc3)c2-c2ccnc(Nc3ccccc3)n2)CC1`, the percent of negative control (+Dex) was 101% (inactive) and the z-score is -0.08.

On to `CCS(=O)(=O)c1ccc(OC)c(Nc2ncc(-c3cccc(-c4ccccc4F)c3)o2)c1`, for which the z-score turned out to be 0.785 and the percent of negative control (+Dex) was 88% (inactive).

With `COC(=O)Nc1nc2ccc(Oc3ccc(NC(=O)Nc4cccc(C(=O)O)c4)cc3)cc2[nH]1`, the percent of negative control (+Dex) is 118% (inactive) and the z-score was 1.69.

In the case of `COC(=O)Nc1nc2ccc(S(=O)(=O)c3ccc(NC(=O)Nc4cc(C(F)(F)F)ccc4F)cc3)cc2[nH]1`, the percent of negative control (+Dex) is 86.5% (inactive) and the z-score stood at 0.105.

For `COc1c(C(N)=O)cc(-c2ccc(Cl)cc2)cc1-c1ccc(S(N)(=O)=O)cc1`, the z-score was determined as 0.135 and the percent of negative control (+Dex) was 90.5% (inactive).

For the compound `CN(C)CCNC(=O)Nc1ccc(N(C)c2ccnc(Nc3ccc(CS(C)(=O)=O)cc3)n2)cc1`, the z-score is -0.235 and the percent of negative control (+Dex) was 101% (inactive).

Turning to `FC(F)(F)c1cccc(-c2nn3ncccc3c2-c2ccnc(Nc3ccc4c(c3)OCCO4)n2)c1`, the percent of negative control (+Dex) was 90.5% (inactive) and the z-score came to 0.13.

Take `COc1cc(N2CCN(C(C)C)CC2)ccc1Nc1nc(Nc2cccc3ncccc23)c2cc[nH]c2n1`: the z-score was -0.235 and the percent of negative control (+Dex) was 92.5% (inactive).

For the compound `NS(=O)(=O)c1ccc(NC2CC(c3cccc(O)c3)NN2)cc1` (stereo not drawn), the z-score was -0.55 and the percent of negative control (+Dex) was 81.5% (inactive).

Turning to `COc1ccccc1-c1cc(/C=C2\C(=O)Nc3ncc(Br)cc32)cc(Br)c1O`, the percent of negative control (+Dex) was 96% (inactive) and the z-score is -0.115.

Turning to `CS(=O)(=O)CCNCc1cc(-c2cc3c(Nc4ccc(OCc5cccc(F)c5)c(Cl)c4)ncnc3s2)cs1`, the percent of negative control (+Dex) is 79.5% (inactive) and the z-score was -0.645.

With `CCCN1CCCC(c2ccc(Nc3nc(Nc4cc(F)ccc4C(N)=O)c4cc[nH]c4n3)c(OC)c2)C1` (stereo not drawn), the z-score is -2.44 and the percent of negative control (+Dex) is 73.5% (inactive).

In the case of `COc1ccc2ncn(-c3cc(O[C@H](C)c4ccccc4C(F)(F)F)c(C(N)=O)s3)c2c1`, the z-score was -2.76 and the percent of negative control (+Dex) is 75% (inactive).

On to `Nc1nc(-c2ccc(F)cc2)c(-c2ccc3ncccc3n2)s1`, for which the percent of negative control (+Dex) was 85.5% (inactive) and the z-score was determined as 0.965.

In the case of `Cc1ccc2[nH]c(O)c(N=Nc3ccc(S(N)(=O)=O)cc3)c2c1`, the percent of negative control (+Dex) was 102% (inactive) and the z-score came out at 0.885.

As to `O=S1CCN(Cc2ccc(-c3ccc4ncnc(Nc5ccc(OCc6ccccc6)c(Cl)c5)c4c3)o2)CC1`, the z-score was -0.87 and the percent of negative control (+Dex) was 77% (inactive).

In the case of `CCn1c(-c2nonc2N)nc2c(C#CC(C)(C)O)ncc(OCC3CCNCC3)c21`, the z-score was -0.76 and the percent of negative control (+Dex) is 86% (inactive).

As to `COc1ccc2ncnc(Nc3ccc(OCc4ccccc4)cc3)c2c1`, the percent of negative control (+Dex) was 88% (inactive) and the z-score is -0.885.

`COc1cc(/C=N/Nc2ncnc3c2cnn3C(C)C)ccc1O`: the percent of negative control (+Dex) was 92.5% (inactive) and the z-score stood at 0.145.

Regarding `COc1ccc(-c2ccncc2)cc1C(N)=O`, the z-score was -0.52 and the percent of negative control (+Dex) is 90% (inactive).

With `COc1ccc(-c2coc3ncnc(N)c23)cc1`, the z-score was -0.765 and the percent of negative control (+Dex) is 84% (inactive).

With `CCNC(=O)O[C@H]1CN[C@H](C#Cc2cc3ncnc(Nc4ccc(OCc5cccc(F)c5)c(Cl)c4)c3s2)C1`, the percent of negative control (+Dex) was 82.5% (inactive) and the z-score was -0.355.

`Fc1ccc(Nc2nccc(-c3c(-c4ccc(C(F)(F)F)cc4)nn4ncccc34)n2)cc1F`: the percent of negative control (+Dex) is 94.5% (inactive) and the z-score turned out to be 0.25.

In the case of `CCn1c(-c2nonc2N)nc2c(C#CC(C)(C)O)nc(OC[C@H](N)c3ccccc3)cc21`, the percent of negative control (+Dex) was 106% (inactive) and the z-score was determined as 1.86.

As for `Cc1nnc(-c2ccc(C)c(-c3ccc(C(=O)Nc4cccc(C#N)c4)cc3)c2)o1`, the percent of negative control (+Dex) was 100% (inactive) and the z-score came to 0.575.

`Oc1cccc(-c2nc(-c3ccccc3)[nH]c2-c2ccncc2)c1`: the z-score was found to be 1.75 and the percent of negative control (+Dex) was 124% (inactive).

Consider `COc1ccc(-c2cc3c(N)ncnc3o2)cc1`, for which the z-score came to 2.92 and the percent of negative control (+Dex) is 118% (inactive).

For the compound `NS(=O)(=O)c1ccc(N=Nc2c(O)[nH]c3ccc(-c4cnco4)cc23)cc1`, the percent of negative control (+Dex) is 104% (inactive) and the z-score amounted to 0.22.

As for `NS(=O)(=O)c1cccc(-c2ccc3c(NC(=O)C4CC4)n[nH]c3c2)c1`, the percent of negative control (+Dex) was 90.5% (inactive) and the z-score came to 0.225.

On to `COc1cc(N2CCN(C(C)C)CC2)ccc1Nc1nc(Nc2ccc(F)cc2C(N)=O)c2cc[nH]c2n1`, for which the z-score was -2.39 and the percent of negative control (+Dex) was 70% (inactive).

With `CC(C)=Cc1cccc2[nH]c(O)c(N=Nc3ccc(S(N)(=O)=O)cc3)c12`, the percent of negative control (+Dex) is 109% (inactive) and the z-score stood at 1.89.

As to `Cc1ccc2c(-c3ccnc(Nc4ccccc4)n3)c(-c3ccc(F)cc3)nn2n1`, the percent of negative control (+Dex) was 81% (inactive) and the z-score is -1.78.

In the case of `Cc1c2ccc(N(C)c3ccnc(Nc4cccc(S(N)(=O)=O)c4)n3)cc2nn1C`, the percent of negative control (+Dex) was 94% (inactive) and the z-score amounted to 0.455.

`CNC(=O)c1cncc(/C=C/c2ccccc2Cl)c1`: the percent of negative control (+Dex) is 109% (inactive) and the z-score was found to be 0.82.

Consider `COc1cc2ncnc(Nc3ccc(C)c(O)c3)c2cc1OC`, for which the z-score is -2.25 and the percent of negative control (+Dex) was 65.5% (inactive).

Consider `CC(C)c1ccc2c(N=Nc3ccc(S(N)(=O)=O)cc3)c(O)[nH]c2c1`, for which the percent of negative control (+Dex) was 94% (inactive) and the z-score came to 0.03.
